# Laboratory results reported in PubChem BioAssay (NCI).
# About 83,000 compounds went through this panel and 20% of them were active in at least one assay; those are over-represented in the sample as a whole.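 Activity criterion: percent growth below 10, measured after cells in 96-well plates were exposed to a single compound concentration for 48 hours.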 Unmarked numbers belong to inactive results. Calls of active or inactive are those of the source.
# System: SF-268 CNS
# Assay: NCI-60 one-dose screen, 48 h (100 = growth as untreated, 0 = no growth, -100 = all killed)
# Settings: 10 µM unless noted
row,Compound,growth
1,CC1=N/C(=C\c2cccc(Br)c2)C(=O)O1,98.6%
2,O=C1C=CC(=O)c2c1nc1n2CCCC1,83.5%
3,Cc1ccc2c(NCCCN(C)C)c3c(C)nn(C)c3nc2c1,33.2%
4,COC(=O)[C@H](C(C)C)n1c(=O)c2cc(OC)c(OC)cc2c2cnc3[nH]ccc3c21,45.6%
5,NCCN1CCN(c2nccc(-c3ccc4ccccc4c3)n2)CC1,63.8%
6,Oc1cccc(Nc2nccc(-c3ccc4ccccc4c3)n2)c1,47.3%
7,CN1CCN(c2ccc3nc(-c4ccc5nc(-c6ccc(OCCC(C)(C)C)cc6)[nH]c5c4)[nH]c3c2)CC1,56.6%
8,CCOC(=O)C(CC)n1c(=O)c2cc(OC)c(OC)cc2c2cnc3[nH]ccc3c21 (centres undefined),67.4%
9,O=C(Cn1cc(CN2C(=O)c3ccccc3S2(=O)=O)nn1)Nc1ccc([N+](=O)[O-])cc1Cl,100%
10,COc1ccc2[nH]c(=O)c(/C=C/C(=O)c3ccc(Nc4nccc(-c5ccc6ccccc6c5)n4)cc3)cc2c1,94.9%
11,Cn1cc(-c2ccc(-c3cn(C)c4ncccc34)[nH]2)c2cccnc21,45.9%
12,Nc1ccc(Nc2nccc(-c3ccc4ccccc4c3)n2)cc1,49.9%
13,CCN1CCN(Cc2ccc(NC(=O)Nc3nc4ccc(Oc5ccnc(C(=O)NC)c5)cc4s3)cc2C(F)(F)F)CC1,-47.3% (active)
14,COCCOc1ccc(-c2nc3ccc(-c4nc5ccc(N6CCN(C)CC6)cc5[nH]4)cc3[nH]2)cc1,7.43% (active)
15,CCOC(=O)C(=Cc1ccccc1F)C(=O)OCC,89.9%
16,O=C(CO[N+](=O)[O-])Nc1ccc(C(=O)/C=C/c2ccc(Cl)cc2)cc1,44.9%
17,COc1ccc(-c2cc(-c3cccnc3)nc3sc4c(=O)n(-c5ccc(C)cc5)nnc4c23)cc1OC,101%
18,CN(C)CC(=O)Nc1ccc(Cn2nnc3c2C(=O)c2nnn(Cc4ccc(NC(=O)CN(C)C)cc4)c2C3=O)cc1,-49.1% (active)
19,COc1ccc2nc3cc(Cl)ccc3c(N3CCN(c4ccnc(N5CCOCC5)n4)CC3)c2c1,45.3%
20,Oc1ccc(Nc2nccc(-c3ccc4ccccc4c3)n2)cc1,47.4%

row,Compound,growth
1,CC[C@H](Nc1nc(N)nc(C)c1C#N)c1nc2cccc(NCc3ccc(C(=O)NO)cc3)c2c(=O)n1-c1ccccc1,9.63% (active)
2,CC[C@H](Nc1cc(C)nc(N)n1)c1nc2cccc(NCc3ccc(C(=O)NO)cc3)c2c(=O)n1-c1ccccc1,27.6%
3,CN(C)CCOc1ccc(-c2nc3ccc(-c4nc5ccc(N6CCN(C)CC6)cc5[nH]4)cc3[nH]2)cc1,65.8%
4,O=C1C(Cl)=C(Cl)C(=O)c2c1nc1n2CCCC1,95.9%
5,COc1ccc(-c2cn3c(-c4ccc(OC)cc4)cnc3c(Oc3ccc4c(C)cc(=O)oc4c3)n2)cc1,65.7%
6,COc1cc2cc(COc3nccc(-c4ccc(Cl)cc4)n3)c(=O)[nH]c2cc1OC,80.1%
7,CC(C)CC(CC1=CCC2CC1C2(C)C)C1=C(O)C(C)(C)C(=O)C(C)(C)C1=O (centres undefined),21.4%
8,CN(C)C(=O)c1cc2cnc(Nc3ccc(-c4csc5c(=O)cc(N6CCNCC6)oc45)cc3)nc2n1C1CCCC1,19.2%
9,Nc1nc(-c2ccc(F)cc2)cc(-c2cnn(-c3ccccc3)n2)n1,98.8%
10,O=C(CCN1CCOCC1)Nc1ccc(Cn2nnc3c2C(=O)c2nnn(Cc4ccc(NC(=O)CCN5CCOCC5)cc4)c2C3=O)cc1,1.49% (active)
11,CC1(C)CC(=O)C(c2c(-c3ccccc3)[nH]c3[nH]c(=S)[nH]c(=O)c23)=C(O)C1,106%
12,O=C(CNC1C2CC3CC(C2)CC1C3)Sc1nnc2sc3ccccc3n12 (centres undefined),101%
13,COc1c2ccccc2c(OC)c2[nH]c(=O)ccc12,64.4%
14,CC(=O)/C(=C/c1cccc(Cl)c1)C(=O)c1ccccc1,79.2%
15,CN1C2CCC1/C(=C\c1ccc(Cl)cc1)C1=C2[C@@H](c2ccc(Cl)cc2)C(C#N)=C(N)O1 (some centres undefined),85%
16,O=C(/C=C/c1cccc(Br)c1)c1ccccc1,89%
17,CN1CCN(Cc2ccc(NC(=O)c3[nH]ncc3Nc3ncnc4sccc34)cc2)CC1,-3.74% (active)
18,CSc1nc(NCCCNc2ccnc3cc(Cl)ccc23)cc(-c2ccccc2)n1,67.9%
19,C[C@@H]1CC[C@@H]2[C@@H]1[C@H](OC(=O)/C=C/c1ccccc1)[C@]1(c3ccccc3)C[C@@H](OC(=O)CO)[C@@]2(C)O1,52.5%
